# PubChem BioAssay
# Calls of active or inactive are those of the source. Unless noted, how the calls were made is not given here.
# Columns and labels:
# [1] = anti-His antibody binders, primary screen, artefact control for SMM control protein annotation, biochemical, small-molecule microarray, 635 nm fluorescence (AID 1128); details: anti-His Alexa647 antibody binding, higher = more signal;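 further: score merges feature fluorescence with signal-to-noise for each printed compound spot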
# [2] = system: Human papillomavirus type 1a E7 protein (residues 1-88); test: HPV1a E7 small-molecule binders, primary screen, biochemical, small-molecule microarray, residues 1-88, 635 nm (AID 1129); details: small-molecule microarray binding, fluorescence 635 nm; higher = more signal
# [3] = target: Focal adhesion kinase 1 (Homo sapiens) (UniProt Q05397); test: small-molecule microarray binders of FAK, primary screen, biochemical, 635/667 nm fluorescence, BSA, DTT (AID 1130); details: PTK2 binding, 635 nm fluorescence, higher = more signal;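 further: composite of spot emission at 667 nm and signal to noise over triplicate slides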
# [4] = system: Fibrinogen (Alexa647-labelled); test: fibrinogen binders on compound microarrays, profiling panel, artefact control for SMM control-protein annotation, biochemical, small-molecule microarray, 635/667 nm fluorescence (AID 1131); details: fibrinogen-A647 binding fluorescence, higher = more signal;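 further: z-score merges 667 nm fluorescence with per-spot signal-to-noise over triplicate slides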
# [5] = target: Follistatin (Homo sapiens) (UniProt P19883); test: follistatin binders on small-molecule microarrays, primary screen, biochemical, small-molecule microarray, 635/667 nm fluorescence (AID 1132); details: FST binding, 635 nm fluorescence, higher = more signal
# [6] = target: Fibroblast growth factor 2 (Homo sapiens) (UniProt P09038); test: FGF2 binders on small-molecule microarrays, primary screen, biochemical, small-molecule microarray, 635/667 nm fluorescence (AID 1133); details: small-molecule microarray binding, FGF2, fluorescence 635/667; higher = more signal
# [7] = mitochondrial membrane potential change in A549 cells, profiling panel, cell-based, JC-1 fluorescence, basal, 24 h, 100 nL (AID 1138); details: higher = more signal;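 further: A549 lung adenocarcinoma cells under basal conditions with no added stimulus; test concentration not given here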
# Lefty1 = Lefty1 binders on small-molecule microarrays, primary screen, biochemical, small-molecule microarray, 635/667 nm fluorescence (AID 1139); details: small-molecule microarray binding, fluorescence 635/667; higher = more signal
# [8] = system: wheat germ agglutinin (Triticum aestivum), Alexa647-labelled; test: wheat germ agglutinin binders on compound microarrays, profiling panel, artefact control for SMM control-protein annotation, biochemical, small-molecule microarray, 635/667 nm fluorescence (AID 1140); details: WGA-A647 binding, 635 nm fluorescence, higher = more signal;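 further: score merges 667 nm feature emission with signal to noise over triplicate slides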
# [9] = target: Luciferin 4-monooxygenase (Photinus pyralis) (UniProt P08659); test: firefly luciferase enzyme inhibitors, primary screen, biochemical, luminescence, purified enzyme, 2006 set (AID 1141); details: SteadyGlo luminescence, 30 min, higher = more signal, called active from +8 up or from −8 down;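 further: cell-free assay with purified firefly luciferase at 100 ng per well in PBS; test concentration not given here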
# [10] = system: Wnt5a (protein binding on small-molecule microarray); test: Wnt5a binders on small-molecule microarray, primary screen, biophysical, 635/667 nm fluorescence (AID 1142); details: 635 nm fluorescence, higher = more signal;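 further: fluorescence read at 667 nm with signal to noise per printed feature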
# [11] = cell viability in Huh7 cells, primary screen, cytotoxicity control for HCV replication inhibitor project, CellTiter-Glo luminescence, basal, 48 h (AID 1143); details: Huh7 HCV replicon, higher = more signal, called active from +8 up or from −8 down;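 further: Huh7 hepatoma cells carrying a hepatitis C replication reporter with no stimulus; test concentration not given here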
# [12] = P. aeruginosa biofilm formation inhibitors, primary screen, PAO1 strain, BacTiter-Glo luminescence, LB-PBS (AID 1144); details: 12 h, higher = more signal
# [13] = CREB reporter modulators without forskolin, primary screen, cell-based, PC12, CRE-LacZ reporter, unstimulated (AID 1145); details: no forskolin, luminescence, 4.5 h, higher = more signal, called active from +8 up or from −8 down
# [14] = CREB reporter modulators under forskolin, primary screen, cell-based, PC12, CRE-LacZ reporter, forskolin-stimulated (AID 1146); details: luminescence, 4.5 h, higher = more signal, called active from +8 up or from −8 down;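 further: PC12 cells with 6xCRE LacZ reporter stimulated by forskolin 10 µM; beta-galactosidase reporter signal reflecting CREB driven transcription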
# [15] = target: Streptavidin (Streptomyces avidinii) (UniProt P22629); test: streptavidin binders on small-molecule microarray, primary screen, artefact control for SMM compound annotation, biophysical, 635/667 nm fluorescence (AID 1147); details: streptavidin binding, higher = more signal;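 further: signal reflects streptavidin binding to arrayed compounds as a control protein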
# [16] = small-molecule binders of probe aInhba, primary screen, biochemical, small-molecule microarray, 635/667 nm fluorescence (AID 1148); details: higher = more signal;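 further: score merges 667nm spot fluorescence with signal-to-noise for antibody binding to printed compounds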
# Torsin-1A (Homo sapiens) [17] = target: Torsin-1A (Homo sapiens) (UniProt O14656); test: torsin A binders from cell lysate, primary screen, small-molecule microarray, wild-type, 635/667 nm (AID 1149); details: COS7 hTOR1A-WT lysate, 635 nm fluorescence, higher = more signal
# Torsin-1A (Homo sapiens) [18] = target: Torsin-1A (Homo sapiens) (UniProt O14656); test: small-molecule binders of mutant TOR1A in lysate, primary screen, cell lysate, small-molecule microarray, COS7 lysate, 635/667 nm fluorescence (AID 1150); details: COS7 hTOR1A mutant lysate, 635 nm fluorescence, higher = more signal;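 further: score pools 667 nm emission and signal to noise measuring lysate protein binding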
# [19] = system: Sonic hedgehog protein (Shh); test: small-molecule binders of Shh protein, primary screen, biochemical, small-molecule microarray, 635/667 nm fluorescence (AID 1151); details: small-molecule microarray binding, 635 nm fluorescence; higher = more signal;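 further: Shh protein binding to compounds spotted on small-molecule microarray slides; score combines spot fluorescence intensity with signal-to-noise across triplicate slides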
# Chain of Luciferin 4-monooxygenase (Photinus pyralis) (P08659 whole entry, looked up): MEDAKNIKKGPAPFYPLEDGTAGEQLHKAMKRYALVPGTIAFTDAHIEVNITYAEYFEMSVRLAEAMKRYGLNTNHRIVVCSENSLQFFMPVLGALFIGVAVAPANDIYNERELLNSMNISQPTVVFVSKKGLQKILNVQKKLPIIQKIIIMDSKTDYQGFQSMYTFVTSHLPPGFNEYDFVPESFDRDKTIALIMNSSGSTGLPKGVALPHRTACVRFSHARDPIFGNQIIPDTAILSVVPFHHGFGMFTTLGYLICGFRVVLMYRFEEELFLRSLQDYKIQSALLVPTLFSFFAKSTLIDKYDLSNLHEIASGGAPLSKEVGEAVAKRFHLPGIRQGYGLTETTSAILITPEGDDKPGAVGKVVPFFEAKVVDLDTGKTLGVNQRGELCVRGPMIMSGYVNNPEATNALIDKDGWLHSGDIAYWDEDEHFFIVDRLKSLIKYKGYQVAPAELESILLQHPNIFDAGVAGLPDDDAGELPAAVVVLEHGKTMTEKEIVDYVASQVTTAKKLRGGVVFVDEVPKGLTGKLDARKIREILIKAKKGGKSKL
# Chain of Fibroblast growth factor 2 (Homo sapiens) (P09038 whole entry, looked up): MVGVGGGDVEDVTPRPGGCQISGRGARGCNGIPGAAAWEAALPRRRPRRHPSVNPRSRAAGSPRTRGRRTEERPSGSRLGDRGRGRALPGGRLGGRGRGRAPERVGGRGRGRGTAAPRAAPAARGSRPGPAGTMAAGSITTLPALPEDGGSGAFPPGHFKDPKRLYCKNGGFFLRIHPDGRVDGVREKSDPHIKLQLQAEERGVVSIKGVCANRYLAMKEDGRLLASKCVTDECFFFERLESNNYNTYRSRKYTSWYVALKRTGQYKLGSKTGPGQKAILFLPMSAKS
# Chain of Streptavidin (Streptomyces avidinii) (P22629 whole entry, looked up): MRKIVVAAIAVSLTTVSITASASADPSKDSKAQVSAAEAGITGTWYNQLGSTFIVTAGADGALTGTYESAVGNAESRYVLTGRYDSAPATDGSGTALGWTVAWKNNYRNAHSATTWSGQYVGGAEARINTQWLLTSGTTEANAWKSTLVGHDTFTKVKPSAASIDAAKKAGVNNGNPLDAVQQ
# Chain of Follistatin (Homo sapiens) (P19883 whole entry, looked up): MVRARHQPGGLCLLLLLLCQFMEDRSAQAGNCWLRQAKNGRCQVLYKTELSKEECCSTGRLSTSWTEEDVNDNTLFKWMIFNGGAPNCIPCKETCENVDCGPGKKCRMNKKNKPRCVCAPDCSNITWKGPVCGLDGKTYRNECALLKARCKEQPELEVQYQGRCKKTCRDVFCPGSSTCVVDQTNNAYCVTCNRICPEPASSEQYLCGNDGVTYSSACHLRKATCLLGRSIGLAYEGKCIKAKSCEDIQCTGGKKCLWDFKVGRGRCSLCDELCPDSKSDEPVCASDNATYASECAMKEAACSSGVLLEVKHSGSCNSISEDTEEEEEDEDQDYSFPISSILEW
# Chain of Torsin-1A (Homo sapiens) (O14656 whole entry, looked up): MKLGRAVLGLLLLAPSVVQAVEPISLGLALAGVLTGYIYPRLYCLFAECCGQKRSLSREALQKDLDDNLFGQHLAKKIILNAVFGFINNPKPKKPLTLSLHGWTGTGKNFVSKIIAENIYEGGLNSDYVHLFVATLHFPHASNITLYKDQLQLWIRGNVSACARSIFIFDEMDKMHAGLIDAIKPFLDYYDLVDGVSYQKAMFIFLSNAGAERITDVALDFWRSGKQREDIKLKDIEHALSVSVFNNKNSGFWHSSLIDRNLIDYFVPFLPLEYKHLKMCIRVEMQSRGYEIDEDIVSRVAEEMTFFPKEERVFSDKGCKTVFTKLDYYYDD
# Chain of Focal adhesion kinase 1 (Homo sapiens) (Q05397 whole entry, looked up): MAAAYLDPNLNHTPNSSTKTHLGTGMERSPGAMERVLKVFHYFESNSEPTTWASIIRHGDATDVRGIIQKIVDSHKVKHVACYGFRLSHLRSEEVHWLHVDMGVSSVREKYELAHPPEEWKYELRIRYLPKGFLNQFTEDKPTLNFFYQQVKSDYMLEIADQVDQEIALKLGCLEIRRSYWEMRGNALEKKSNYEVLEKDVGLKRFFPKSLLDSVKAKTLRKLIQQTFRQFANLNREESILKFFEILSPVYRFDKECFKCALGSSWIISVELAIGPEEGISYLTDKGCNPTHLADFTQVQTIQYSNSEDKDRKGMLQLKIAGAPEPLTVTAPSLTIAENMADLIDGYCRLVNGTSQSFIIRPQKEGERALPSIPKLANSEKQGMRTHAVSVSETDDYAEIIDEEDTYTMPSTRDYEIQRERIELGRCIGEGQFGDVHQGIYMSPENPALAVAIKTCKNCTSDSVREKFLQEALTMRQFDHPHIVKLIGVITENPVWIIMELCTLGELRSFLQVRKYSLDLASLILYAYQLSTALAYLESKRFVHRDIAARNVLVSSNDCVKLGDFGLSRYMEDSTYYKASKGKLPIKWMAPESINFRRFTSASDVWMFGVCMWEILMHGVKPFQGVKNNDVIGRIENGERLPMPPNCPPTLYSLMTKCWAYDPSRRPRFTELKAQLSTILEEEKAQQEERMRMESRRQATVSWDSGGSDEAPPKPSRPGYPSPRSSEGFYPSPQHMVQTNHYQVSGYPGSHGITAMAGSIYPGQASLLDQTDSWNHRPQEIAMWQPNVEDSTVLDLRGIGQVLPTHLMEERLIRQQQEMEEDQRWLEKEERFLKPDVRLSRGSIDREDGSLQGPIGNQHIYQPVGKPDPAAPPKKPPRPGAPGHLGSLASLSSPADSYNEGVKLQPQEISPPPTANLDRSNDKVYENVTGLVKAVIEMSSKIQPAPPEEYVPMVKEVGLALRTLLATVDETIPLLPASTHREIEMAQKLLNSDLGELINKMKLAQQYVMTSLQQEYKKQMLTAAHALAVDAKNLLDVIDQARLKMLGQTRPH
Structure (SMILES),composite z-score [1],composite z-score [2],composite z-score [3],composite z-score [4],composite z-score [5],composite z-score [6],z-score [7],composite z-score (Lefty1),composite z-score [8],z-score [9],composite z-score [10],z-score [11],z-score [12],z-score [13],z-score [14],composite z-score [15],composite z-score [16],composite z-score (Torsin-1A (Homo sapiens) [17]),composite z-score (Torsin-1A (Homo sapiens) [18]),composite z-score [19]
CCCN1C(=O)[C@]2(Cc3ccccc3)N=C(c3ccc(OCCCO)cc3)O[C@@H]2c2ccccc21,1.9,1.22,0.0605,0.962,1.46,1.63,1.44,0.951,0.751,-4.12 (inactive),1.19,-5.27 (inactive),-0.204 (inactive),1.04 (inactive),-1.11 (inactive),0.501,0.872,0.317,0.773,1.84
CC=CC(O)C1C=CC2C(=O)N(C)C(=O)C2N1N1CCCCC1 (stereo not given),0.523,1.19,0.518,0.714,1.08,-0.0299,-0.138,0.446,0.864,-0.451 (inactive),0.251,0.173 (inactive),-0.0466 (inactive),1.79 (inactive),0.319 (inactive),0.988,-0.15,0.74,0.71,0.441
CC(C)C(=C=CC[C@@H](O)c1ccccc1OCCO)C[C@@H](O)COCc1ccccc1,-0.0424,0.42,-0.0011,0.807,1.28,1.45,1.88,0.435,0.288,-2.5 (inactive),0.679,-5.62 (inactive),0.173 (inactive),18.5 (active),-0.762 (inactive),0.235,0.15,0.636,1.1,1.98
COCCOC(=O)N1C(=O)[C@@]2(c3cc(C#CC4=CCCCC4)ccc31)[C@H](c1ccc(O)cc1)N1[C@H](c3ccccc3)[C@H](c3ccccc3)OC(=O)[C@H]1[C@@H]2C(=O)Nc1nc2ccccc2s1,0.494,1.21,0.822,0.93,0.862,1.08,-1.94,1.52,0.657,-0.946 (inactive),0.365,-0.799 (inactive),-0.424 (inactive),0.476 (inactive),2.17 (inactive),1.18,0.52,0.776,0.89,1.73
CC(C)NC(=O)[C@@]1(C)c2ccccc2C(=O)N(C(C)C)[C@H]1c1ccc(CO)cc1,-0.398,-0.259,0.0394,-0.66,-0.75,-0.516,-0.413,-1.05,-0.465,-0.682 (inactive),-0.79,0.0942 (inactive),-0.272 (inactive),0.0924 (inactive),0.626 (inactive),-1.35,-0.197,-3.17,-2.55,0.133
COC(=O)[C@@]1(Cc2ccccc2)[C@H]2c3cc(C(=O)N4CCCC4)n(Cc4cc(F)cc5c4OCOC5)c3C[C@H]2CN1C(=O)c1ccccc1,0.69,1.24,0.366,0.963,-0.0178,-0.575,0.487,-0.359,0.711,0.827 (inactive),0.503,0.147 (inactive),-0.511 (inactive),-0.185 (inactive),0.444 (inactive),0.503,0.0982,-0.0566,1.26,-0.457
C=CC[C@@]1(C(=O)N2CCCCC2)N=C(c2ccc(OCCCO)cc2)O[C@@H]1c1ccccc1,2.8,1.2,1.58,0.935,0.939,0.0286,1.9,-0.034,1.08,-0.952 (inactive),0.18,-3.63 (inactive),0.222 (inactive),1.5 (inactive),-0.134 (inactive),0.0319,0.411,0.521,1.22,-0.229
CN1C(=O)C2C(C1=O)C1C=C(c3ccc(CO)cc3)C2C(c2cccs2)N1Cc1cccc(OC(F)(F)F)c1 (stereo not given),1.87,1.25,0.726,1.02,0.942,0.384,0.38,0.733,0.661,0.117 (inactive),0.314,-3.4 (inactive),-0.656 (inactive),-0.336 (inactive),-1.55 (inactive),0.474,0.0689,1.13,-0.0742,0.834
CON(C)C(=O)C=C1C[C@@H](c2cccc(Cl)c2)O[C@@H](c2cccc(Cl)c2)O1,1.15,0.878,0.441,0.472,0.412,0.372,3.69,0.669,0.462,-0.344 (inactive),-0.124,-3.94 (inactive),0.875 (inactive),0.481 (inactive),-1.07 (inactive),2.55,-0.183,0.643,0.124,0.774
COC(=O)[C@@]1(Cc2ccc(OC)cc2)[C@H]2c3cc(C(=O)N(C)C)n(Cc4ccccc4)c3C[C@H]2CN1C(=O)c1ccccc1,3.25,1.14,0.649,-0.228,-0.0192,-0.825,2.63,-0.244,0.578,0.84 (inactive),-0.0424,-3.07 (inactive),-0.784 (inactive),-0.764 (inactive),0.592 (inactive),0.707,0.0882,-0.0982,0.14,-1.21
